PubChem BioAssay (NCATS)
Records with an inconclusive call do not appear. Where a call stands in place of a potency, no number is given. Activity calls are given as the source filed them. The call rests on the fitted dose curve; in most records, active means well fitted cell-killing curve with a large enough effect; inconclusive means small, poorly fitted or top-dose-only effect; inactive means no such curve, though single readings can be large or run the other way.

Assay: qHTS of pediatric cancer cell lines to identify multiple opportunities for drug repurposing: Primary screen for MG 63 (6-TG R) cells (AID 1347105); further: nearly all actives have a fitted effect of over 50% in size
Settings: MG 63 (6-TG R) viability, CellTiter-Glo, 48 h; series mostly up to 46 µM
Description: Drug repurposing or repositioning has been offered as a strategy for drug development in oncology programs. This approach has special potential for childhood cancers and other rare or orphan diseases, where the expected return on new drug development has been a disincentive to pharmaceuticals. […] In this project we exploit the poly-pharmacology of drugs to discover new indications via phenotypic screening of a panel of 19 well-characterized cell lines derived from solid tumors seen in children and adolescents. The goal is to identify approved drugs with previously unrecognized anticancer properties that has the potential to reveal new mechanisms and biological processes involved in carcinogenesis or drug resistance. We employed a titration-based paradigm (quantitative high-throughput screening or qHTS), where all compounds were tested at multiple concentrations for their effect on cell viability. Concentration-response curves (CRCs) were derived directly from the primary screen, and both potency and efficacy values were used to identify compounds with robust bioactivity profiles. We screened the NIH Chemical Genomics Center (NCGC) Pharmaceutical Collection (NPC) and Mechanism Interrogation Plate (MIPE) small molecule collections of approved and investigational compounds against these cell lines; and measured metabolically active cells after 48 hours of compound treatment as a proxy for cell viability. […] Assay Submitter: Nathalia J. Martinez, National Center for Advancing Translational Sciences, National Institutes of Health, Rockville, MD, USA; email: natalia.martinez@nih.gov Shen, M et al. Quantitative high-throughput phenotypic screening of pediatric cancer cell lines identifies multiple opportunities for drug repurposing. Oncotarget 2017 Dec 19;9(4):4758-4772. PMID 29435139.
The cells were obtained from University of North Carolina (UNC), Pediatric Preclinical Testing Program (PPT), and Coriell Institute (CI). qHTS cell viability assay: Cells were assayed in growth media at a density of 500-1,000 cells/well. Five microliters of cells were dispensed into 1,536-well, white, solid-bottom, TC-treated plates (Greiner Bio One) using a multidrop dispenser and incubated at 37 degrees C, 5% CO2, under a humidified atmosphere for 5 hours. Twenty-three nanoliters of compounds and controls (neutral control DMSO or positive control bortezomib at final concentration of 2.3 µM) were subsequently transferred by Kalypsys pintool. For primary screens, the MIPE collection was tested at 11-point dilutions (final concentrations range from 0.78 nM to 46 µM) and the NPC collection at 8-point dilutions (final concentrations range from 0.59 nM to 46 µM). Compounds tested in follow-up screens were assayed at 11-point dilutions. Cells were incubated for 48 hours, followed by addition of 3 µL of CellTiter-Glo (Promega). After a 15 min incubation at room temperature, samples were analyzed for luminescence intensity using a ViewLux High-throughput CCD imager equipped with clear filters.

**Q.** With `CN1C(=O)NC(=O)C(C)(C2=CCCCC2)C1=O` (stereo not given) as the compound, how does the Potency read?
**A.** inactive

**Q.** With `O=C1CN=C(c2ccccc2)c2cc([N+](=O)[O-])ccc2N1` as the compound, how does the Potency read?
**A.** inactive

**Q.** For `CN1CCC(O)(c2ccc(F)cc2)C(C(=O)c2ccc(F)cc2)C1` (stereo not given), which Potency is on record?
**A.** inactive

**Q.** With `O=C(CCCN1CCC2(CC1)C(=O)NCN2c1ccccc1)c1ccc(F)cc1` as the compound, how does the Potency read?
**A.** inactive

**Q.** For `CCCCC/C=C\C/C=C\C/C=C\C/C=C\CCCC(=O)NCC(=O)O`, which Potency is on record?
**A.** inactive

**Q.** With `CN1CC[C@]23c4c5ccc(O)c4O[C@H]2[C@@H](O)CC[C@H]3[C@H]1C5` as the compound, how does the Potency read?
**A.** inactive

**Q.** Which Potency does the source give for `COc1ccc2c(c1OC)C(=O)O[C@H]2[C@@H]1c2cc3c(cc2CCN1C)OCO3` here?
**A.** inactive

**Q.** With `NCCc1ccc(O)cc1` as the compound, how does the Potency read?
**A.** inactive

**Q.** With `O=P1(N(CCCl)CCCl)NCCCO1` (stereo not given) as the compound, how does the Potency read?
**A.** inactive

**Q.** With `COP(=S)(OC)Oc1cc(Cl)c(Cl)cc1Cl` as the compound, how does the Potency read?
**A.** inactive

**Q.** For `CCC(CC)(CNC(=O)CCCO)c1cccc(OC)c1`, which Potency is on record?
**A.** inactive

**Q.** With `CNC(C)(C)Cc1ccccc1` as the compound, how does the Potency read?
**A.** inactive

**Q.** Which Potency does the source give for `CN1C(=O)CCS(=O)(=O)C1c1ccc(Cl)cc1` (stereo not given) here?
**A.** inactive

**Q.** With `Nc1ccc([As](=O)(O)O)cc1` as the compound, how does the Potency read?
**A.** inactive

**Q.** For `O=C(N/N=C/c1ccc([N+](=O)[O-])o1)c1cc([N+](=O)[O-])cc([N+](=O)[O-])c1O`, which Potency is on record?
**A.** inactive

**Q.** With `NC(=O)CS(=O)C(c1ccccc1)c1ccccc1` (stereo not given) as the compound, how does the Potency read?
**A.** inactive

**Q.** Which Potency does the source give for `C[C@]12CC[C@@H]3c4ccc(OC(=O)N(CCCl)CCCl)cc4CC[C@H]3[C@@H]1CC[C@@H]2OP(=O)(O)O` here?
**A.** inactive

**Q.** With `Clc1ccccc1N1CCNCC1` as the compound, how does the Potency read?
**A.** inactive

**Q.** For `COc1cc(OC)c(OC)cc1C=O`, which Potency is on record?
**A.** inactive

**Q.** With `Cc1ncsc1CCCl` as the compound, how does the Potency read?
**A.** inactive

**Q.** For `C[C@H](N)C(=O)c1ccccc1`, which Potency is on record?
**A.** inactive

**Q.** With `CCC(C)C(C)(COC(N)=O)COC(N)=O` (stereo not given) as the compound, how does the Potency read?
**A.** inactive

**Q.** For `C[C@]12CC[C@H]3[C@@H](CCC4=CC(=O)CC[C@@H]43)[C@@H]1CC[C@@H]2OC(=O)CCc1ccco1`, which Potency is on record?
**A.** inactive

**Q.** With `C=CCC1([C@H](C)CCC)C(=O)NC(=O)NC1=O` as the compound, how does the Potency read?
**A.** inactive

**Q.** With `CCOP(=S)(OCC)Oc1ccc2c(C)c(Cl)c(=O)oc2c1` as the compound, how does the Potency read?
**A.** inactive

**Q.** For `COc1c2c(cc3c1OCO3)CCN(C)C2`, which Potency is on record?
**A.** inactive

**Q.** Which Potency does the source give for `CCC(C)(C)c1ccc(O)cc1` here?
**A.** inactive

**Q.** With `CCCN(CCC)C(=O)Cc1c(-c2ccc(Cl)cc2)nc2ccc(Cl)cn12` as the compound, how does the Potency read?
**A.** inactive

**Q.** Which Potency does the source give for `CCN(CCO)CCn1c(Cc2ccccc2)nc2c1c(=O)n(C)c(=O)n2C` here?
**A.** inactive

**Q.** With `O=c1oc2ccccc2c(O)c1Cc1c(O)c2ccccc2oc1=O` as the compound, how does the Potency read?
**A.** inactive

**Q.** With `C[N+]1(CCF)[C@@H]2CC[C@H]1CC(OC(=O)C(O)(c1ccccc1)c1ccccc1)C2` (stereo not given in full) as the compound, how does the Potency read?
**A.** inactive

**Q.** For `CC(=O)NC1CCSC1=O` (stereo not given), which Potency is on record?
**A.** inactive

**Q.** With `C=CCC1(C(C)CC)C(=O)NC(=O)NC1=O` (stereo not given) as the compound, how does the Potency read?
**A.** inactive

**Q.** With `CCC1(c2ccc(N)cc2)CCC(=O)NC1=O` (stereo not given) as the compound, how does the Potency read?
**A.** inactive

**Q.** Which Potency does the source give for `C[C@]12CC[C@@H]3c4ccc(OC(=O)N(CCCl)CCCl)cc4CC[C@H]3[C@@H]1CC[C@@H]2O` here?
**A.** inactive

**Q.** With `CCN(CC)C(=O)[C@@H]1C=C2c3cccc4[nH]cc(c34)C[C@H]2N(C)C1` as the compound, how does the Potency read?
**A.** inactive

**Q.** Which Potency does the source give for `C[C@H]1[C@@H]2Cc3ccc(O)cc3[C@@]1(C)CCN2C` here?
**A.** inactive

**Q.** For `Nc1nc(N)nc(NC2CC2)n1`, which Potency is on record?
**A.** inactive

**Q.** For `CCCOC(=O)c1cncn1C(C)c1ccccc1` (stereo not given), which Potency is on record?
**A.** inactive

**Q.** For `CN1C(=O)COc2c(C(=O)NC3CN4CCC3CC4)cc(Cl)cc21` (stereo not given), which Potency is on record?
**A.** inactive
